Laboratory results from article PMC13494018.

molecular target: PDL1, Q9NZQ7
Sequence (Q9NZQ7 whole entry): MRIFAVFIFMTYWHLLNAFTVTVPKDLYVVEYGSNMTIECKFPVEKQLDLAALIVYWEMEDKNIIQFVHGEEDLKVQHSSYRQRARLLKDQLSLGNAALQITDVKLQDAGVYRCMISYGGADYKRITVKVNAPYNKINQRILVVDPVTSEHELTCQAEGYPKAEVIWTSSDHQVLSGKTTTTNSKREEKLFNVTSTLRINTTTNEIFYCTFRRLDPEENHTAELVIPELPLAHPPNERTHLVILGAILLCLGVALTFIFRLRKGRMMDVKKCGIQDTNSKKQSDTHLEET

Binder	binding in a display sort
d8r1_design_ppi_996_dldesign_0_cycle1_af2pred (protein) SASDIKAAQKAAAAVLRVAAERFPEVAAVAEPAAETAYNGDAETAIKAILEAAEAIRAAAARLPGGAELRAYADALENIAALLKRLAA	not found (inactive)
d8r1_design_ppi_1481_dldesign_0_cycle1_af2pred (protein) SSDEDYAALVEGMALASQTYAQARALIAATGAAGGAQARALAQAAAAQLRAAGAKYPSRAAQYDALADGLVRTVTAAAA	binds (active)
d8r1_design_ppi_412_dldesign_0_cycle1_af2pred (protein) AKAAQLRATSDLYALAYIAEKKVGKALADKLRAAAASGDPAAMLAAAEEAAKAIGEIGKRLYERLVAALA	not found (inactive)
d8r1_design_ppi_882_dldesign_0_cycle1_af2pred (protein) MTPEEAAAEARRIGDGAAAAIAASTDVATAKAIYDRAVTELTALAAAFPEVAHVASAELVKVAKAYIAKGDAL	not found (inactive)
d8r1_design_ppi_482_dldesign_0_cycle1_af2pred (protein) SESEEWIKEITDAANQAVALAKAGKTAEAYALLDATAAKAAAKSPSRGALAKGVADAMRVYIDKYAAKKA	binds (active)
d8r1_design_ppi_47_dldesign_0_cycle1_af2pred (protein) GQAALDAAAKRLDELTKEAEKASPNTGKAVEAIRDGSIRVATALFAAGDAARGRAALENGVAASEKLVEATKS	not found (inactive)
d8r1_design_ppi_592_dldesign_0_cycle1_af2pred (protein) GDAEDAVRAAENALKSAENYLAKADTLEQAQKAINAAKGAREFIKYAAKLGADPATVAALEKKANAVEEAAKAKAKALA	not found (inactive)
d8r1_design_ppi_43_dldesign_0_cycle1_af2pred (protein) EEALKKASEALSEAARLAIKNPAYLPAFAATGAAYGKVLEAYKKSPEEAKKAAKELLALYEKEVAAAKAAL	not found (inactive)
d8r1_design_ppi_1038_dldesign_0_cycle1_af2pred (protein) SDKRLAKNTAEAILRRTKELAKKAAAATAEEAKALAAIAEKGAKSAEAVAKKSGDEETKKLAKEAKEAAKKAKE	not found (inactive)
d8r1_design_ppi_1124_dldesign_0_cycle1_af2pred (protein) STATAAANAAAFSSKGAAVVGDKFAPSVESVLERVVELDPAAGLAAAEAVAAAAAAHPAVRAVAEAVAARARAAL	not found (inactive)
d8r1_design_ppi_637_dldesign_0_cycle1_af2pred (protein) MTAEAAKAEVRARLEAAGERAAEAAKERGADYEAVLAAARSMAERAAADPDPEAALARGAEALAFLEALEKYYRE	not found (inactive)
d8r1_design_ppi_482_dldesign_0_cycle0_af2pred (protein) STTDEMIEKIAKAAQEAMKLAKEGKYEEAYALLKKMAEEAAKVSESLGALAKGVAEAMKNWIDKYKAEKA	not found (inactive)
d8r1_design_ppi_87_dldesign_0_cycle1_af2pred (protein) SEEEFERRIAIAAEQLAAMDAALAAIKASGDAAEKQALLAQLRAAGEEMAKALGPAGAAIAEALLAQAEAALAA	not found (inactive)
d8r1_design_ppi_419_dldesign_0_cycle1_af2pred (protein) SALEEKAKEAIEKMEKAAEELKKAAAELKKLDPEAGAAAEAALEAHLAILELAKKFSTKVTLNVAEAMTRGLERALKEAKARIAALK	not found (inactive)
d8r1_design_ppi_1265_dldesign_0_cycle0_af2pred (protein) SETEEGAKALIRAAANAAKYLAKKYGELAKKLAELVKKALEAGPEEAVKYLEEAAALAKEAGQKTGGTKAFAALQATLKKAAELKKK	not found (inactive)
d8r1_design_ppi_882_dldesign_0_cycle0_af2pred (protein) MTPEEAAAAARAIGAAAAAAIAASTDLATAGALADAAFRALVALAAAFPEVAPVASAEMAAVAKAFIAKGDAL	not found (inactive)
d8r1_design_ppi_897_dldesign_0_cycle1_af2pred (protein) NPEAKDAALVKIGEGASYVAAASGDTAVARTVFTTSYTGVQEGNLEAAAAAAVATVAAAVDAATAARVAALAAAAVAAYKA	not found (inactive)
d8r1_design_ppi_323_dldesign_0_cycle1_af2pred (protein) SALEEAKRAIAEARELAAEAKARGPAAAPAAAIAANAIAGAELLVELGSYEAATAVARAGIRVARAYLAAV	not found (inactive)
d8r1_design_ppi_1136_dldesign_0_cycle1_af2pred (protein) AAEKEARDLAAADNAIALVKKMLEAGVSPENALATAEAAAALLSPAARARLLAAARAIVAAHEAAKAAAAA	not found (inactive)
d8r1_design_ppi_1493_dldesign_0_cycle1_af2pred (protein) AAESEALRQQAIDLAQKAAEIAADDENAEEVKARIDAAIAHLQAGDYAAAAADLLAAAKLASPEARGYILKALLKAMEAA	binds (active)

Binder	binding in a display sort
d8r1_design_ppi_118_dldesign_0_cycle0_af2pred (protein) GLVSLLRAAKNTLESAIEAEDAEKAAKYLAGAAQLLEGAAKLDPRVEPAAKLAKEAAAAAKADIEKGKAKAKEALKAVEELLKEAEEE	not found (inactive)
d8r1_design_ppi_1429_dldesign_0_cycle1_af2pred (protein) SSLKREEILRKTAEAMAEATLAKVRELAKEDPERARRALENMRALLALLGPVAAKIGEEAYARGLAIIAEIA	not found (inactive)
d8r1_design_ppi_700_dldesign_0_cycle0_af2pred (protein) SENKAKMEEHLAKAKEALLKGDPAAAPLAEAMAKAAKEEGPAALMAAAAAAYAAVVAADPSAAPLASQALAHAAKAAIYLGDS	not found (inactive)
d8r1_design_ppi_700_dldesign_0_cycle1_af2pred (protein) EETKKKRDEYVKKAGEALLKADPTLTAQAAAIKDAAYNAGPAALMAAMAAAYKAAVAANPANAPYAAEAVNYAAKAAIYAKEA	not found (inactive)
d8r1_design_ppi_640_dldesign_0_cycle1_af2pred (protein) SEEEEKKYEELAKAGAAASKAGAVAAKHPDNPEIKKLADEAGKALSEAFTSDVETAKKLAEKVEALAKAAEALAA	not found (inactive)
d8r1_design_ppi_674_dldesign_0_cycle1_af2pred (protein) SEEKINQAWIDTSKASELILAGEELSVTDPEKGAALIEKGRALAEEAAKAVPSKAEAILSTAEKTLEVAKARAAEVAA	not found (inactive)
d8r1_design_ppi_345_dldesign_0_cycle1_af2pred (protein) ATAEATATKIKTGIEKMLKLSKELGKGALINAAAAAKASAKVMDKLLADPSITPAARAALTAARDEAEKAAKEAEAEAKKL	not found (inactive)
d8r1_design_ppi_400_dldesign_0_cycle0_af2pred (protein) SAELAAIKAAAENARAGAILLAKESKAETALKFNEAAKERLLKLAAATADAKAAKAVVEEEAKKAEEEIKKIGEE	not found (inactive)
d8r1_design_ppi_1102_dldesign_0_cycle1_af2pred (protein) DAVREAGVAAAQAIKVALDEGDKELANAVSEAARAAVADPALAPLVKEGAELIIDPEKREQGRELVEKAVAAYKAAQ	not found (inactive)
d8r1_design_ppi_994_dldesign_0_cycle1_af2pred (protein) GKVEELEKKFREELQAAADLIAELRKADPELGKLAAKALAYALANPELGRKLAEEVAAKSPLGAKAAAEILALIETREELLKAEKEA	not found (inactive)
d8r1_design_ppi_416_dldesign_0_cycle0_af2pred (protein) SEEAARILAETLGTISAQTAAAKAAAAAGDVEAARAAAAAARAAAEEGAKRLEELGNKSGAEALRSIGAATAAHIKALAAKAAA	binds (active)
d8r1_design_ppi_540_dldesign_0_cycle1_af2pred (protein) DKKTETILAGMEAASNAAALLKKDPAAGGAYLLAKAKEVGAAVGNAADIVPAAAAAAADPATAAARLREFVSIVVSSVTS	not found (inactive)
d8r1_design_ppi_1339_dldesign_0_cycle0_af2pred (protein) DEAWLAEIKALVSAAVAAAREGDVAALAAAQAAAAALAAAAPASVKPAAANATAGIATLLELTKERLEEKA	not found (inactive)
d8r1_design_ppi_1136_dldesign_0_cycle0_af2pred (protein) SAAAAARARTAAANAAALAKKMLEAGVSPENARALVEAAAARLTPEAGAALRAEGEALVAEYAARREAEAA	binds (active)
d8r1_design_ppi_753_dldesign_0_cycle0_af2pred (protein) SAEAQAALAGARAAVAGAELLVEVAEETGSQGALRAAKRAAEAAEEAARKAAELGAEEEARELEERAREVRERAEKLE	not found (inactive)
d8r1_design_ppi_508_dldesign_0_cycle1_af2pred (protein) AGKEALAKAIAEVKELVTAAMLANQKSREEGIKTAKEQAEKAKKLAEEAKASPLAAEIVKVLQSGRDFLEKLAEMLKES	not found (inactive)
d8r1_design_ppi_266_dldesign_0_cycle0_af2pred (protein) SKVEEAKERFEKVVEEAEKKVKEALAKAKTAEEALKASIEAIKEAASEIAKIYSEVGEEVADLAVEALARLSALTAEAKAAAAKKAAA	not found (inactive)
d8r1_design_ppi_1381_dldesign_0_cycle1_af2pred (protein) AAARQELVDRALAALDAARAASPEEAVAIAPKAYGLAVMVGEDPRVQAALEAAAAANPAAAPILNEALALARATAAAQAAARAAA	not found (inactive)
d8r1_design_ppi_753_dldesign_0_cycle1_af2pred (protein) NAAAKAALAAAKAAVEGASLLVEVAEKEGSKGMLEAAKRVAEEAIAAAEKAAKLGATEEAAKLKAQAKEVKKRAEKLE	not found (inactive)
